# Experimental data taken from publication PMC7862700, “An all-to-all approach to the identification of sequence-specific readers for epigenetic DNA modifications on cytosine”.
# Experiments:
# Assay in all cases: DAPPL (digital affinity profiling via proximity ligation, sequencing); 10 mM Tris-HCl pH 7.5, 50 mM NaCl, 1 mM DTT, 4% glycerol, room temperature, 30 min; GST-TFs on glutathione beads, 16-mer random dsDNA library, 0.1% formaldehyde crosslink after washing; high values mean tight binding
# Conditions in all cases: protein: recombinant; tags: N-terminal GST; dsDNA, one strand shown
# FLI1 = target: T1, FLI1 (Homo sapiens, UniProt Q01543 1-452)
# T1 sequence: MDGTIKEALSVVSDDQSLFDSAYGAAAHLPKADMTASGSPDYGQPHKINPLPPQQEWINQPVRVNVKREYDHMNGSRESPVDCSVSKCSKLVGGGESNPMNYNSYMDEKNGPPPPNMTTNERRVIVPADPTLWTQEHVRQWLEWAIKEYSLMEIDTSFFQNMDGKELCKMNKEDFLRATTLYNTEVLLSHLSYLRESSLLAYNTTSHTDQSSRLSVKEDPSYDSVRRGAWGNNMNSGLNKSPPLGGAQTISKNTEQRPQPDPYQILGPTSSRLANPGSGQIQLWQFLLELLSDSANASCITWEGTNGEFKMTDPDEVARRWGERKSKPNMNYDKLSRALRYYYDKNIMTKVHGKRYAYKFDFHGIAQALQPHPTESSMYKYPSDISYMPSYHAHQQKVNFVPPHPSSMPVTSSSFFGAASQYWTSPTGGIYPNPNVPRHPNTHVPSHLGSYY
# Method in brief: (§1)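 A tag-only sample was pooled with DNA-barcoded human transcription factors that had been expressed in yeast as GST fusions and captured on glutathione beads. The pools were incubated for 30 min at room temperature with 200 nmole of a random double-stranded 16-mer DNA library in Tris/NaCl/DTT/glycerol buffer, then washed, crosslinked with 0.1% formaldehyde, proximity-ligated (BsaI/T4 ligase, 1 h, 37 °C), PCR-amplified and sequenced on an Illumina NextSeq500. Binding signal is each hexamer's read frequency for a factor divided by its frequency for the tag-only sample.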
# ELK1 = target: T2, ELK1 (Homo sapiens, UniProt P19419 1-428)
# T2 sequence: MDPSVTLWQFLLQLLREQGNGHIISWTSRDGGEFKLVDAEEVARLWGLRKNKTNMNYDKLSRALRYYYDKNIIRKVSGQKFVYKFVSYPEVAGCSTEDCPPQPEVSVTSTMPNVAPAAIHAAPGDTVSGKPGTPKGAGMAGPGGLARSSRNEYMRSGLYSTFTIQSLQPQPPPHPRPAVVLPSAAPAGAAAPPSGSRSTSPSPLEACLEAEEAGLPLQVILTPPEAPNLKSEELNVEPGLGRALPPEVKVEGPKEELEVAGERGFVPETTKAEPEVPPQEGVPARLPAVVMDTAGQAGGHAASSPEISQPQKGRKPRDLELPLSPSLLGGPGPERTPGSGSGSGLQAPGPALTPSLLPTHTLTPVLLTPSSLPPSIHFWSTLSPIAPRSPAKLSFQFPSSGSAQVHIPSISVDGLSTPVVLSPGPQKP
# Method in brief: as §1
# GABPA = target: T3, GABPA (Homo sapiens, UniProt Q06546 1-454)
# T3 sequence: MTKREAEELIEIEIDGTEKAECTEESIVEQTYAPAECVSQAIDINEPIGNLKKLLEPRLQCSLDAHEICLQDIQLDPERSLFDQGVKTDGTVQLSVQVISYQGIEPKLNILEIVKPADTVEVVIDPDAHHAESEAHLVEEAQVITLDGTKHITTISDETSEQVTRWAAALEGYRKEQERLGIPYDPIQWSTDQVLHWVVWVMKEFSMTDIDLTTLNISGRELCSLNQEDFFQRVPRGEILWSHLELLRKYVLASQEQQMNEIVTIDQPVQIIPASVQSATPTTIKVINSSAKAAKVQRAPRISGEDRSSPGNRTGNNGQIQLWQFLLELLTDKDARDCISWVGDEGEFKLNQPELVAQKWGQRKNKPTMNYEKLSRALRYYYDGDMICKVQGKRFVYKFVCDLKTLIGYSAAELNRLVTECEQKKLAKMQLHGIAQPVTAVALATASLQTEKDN
# Method in brief: as §1
# ERG = target: T4, ERG (Homo sapiens, UniProt P11308 1-479)
# T4 sequence: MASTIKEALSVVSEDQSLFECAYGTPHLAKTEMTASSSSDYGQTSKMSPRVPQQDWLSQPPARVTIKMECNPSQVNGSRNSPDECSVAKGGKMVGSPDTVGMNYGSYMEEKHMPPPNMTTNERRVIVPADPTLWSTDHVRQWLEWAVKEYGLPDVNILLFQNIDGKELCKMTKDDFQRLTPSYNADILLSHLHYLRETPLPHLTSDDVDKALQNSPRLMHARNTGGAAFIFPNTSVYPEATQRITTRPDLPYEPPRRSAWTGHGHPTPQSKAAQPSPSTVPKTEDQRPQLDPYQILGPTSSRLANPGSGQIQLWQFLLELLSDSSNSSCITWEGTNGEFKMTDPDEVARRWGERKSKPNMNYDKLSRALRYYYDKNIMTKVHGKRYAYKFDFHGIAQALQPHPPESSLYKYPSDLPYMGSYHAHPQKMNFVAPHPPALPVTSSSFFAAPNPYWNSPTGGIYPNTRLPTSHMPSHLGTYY
# Method in brief: as §1
# ELF1 = ELF1 (Homo sapiens, UniProt P32519 1-619)
# Method in brief: as §1
# EHF = target: T5, EHF (Homo sapiens, UniProt Q9NZC4 1-300)
# T5 sequence: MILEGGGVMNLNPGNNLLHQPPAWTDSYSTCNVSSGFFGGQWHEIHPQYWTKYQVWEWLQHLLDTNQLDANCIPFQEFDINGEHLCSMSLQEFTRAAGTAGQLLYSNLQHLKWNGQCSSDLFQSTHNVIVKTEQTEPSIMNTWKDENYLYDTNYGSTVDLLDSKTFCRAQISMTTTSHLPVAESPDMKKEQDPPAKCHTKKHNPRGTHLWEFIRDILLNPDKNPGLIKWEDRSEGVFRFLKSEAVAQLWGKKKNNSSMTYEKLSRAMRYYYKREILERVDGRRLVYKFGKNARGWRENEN
# Method in brief: as §1
# SPI1 = SPI1 (Homo sapiens, UniProt P17947 1-270)
# Method in brief: as §1
# SPIB = SPIB (Homo sapiens, UniProt Q01892 1-262)
# Method in brief: as §1
# ELK3 = target: T6, ELK3 (Homo sapiens, UniProt P41970 1-407)
# T6 sequence: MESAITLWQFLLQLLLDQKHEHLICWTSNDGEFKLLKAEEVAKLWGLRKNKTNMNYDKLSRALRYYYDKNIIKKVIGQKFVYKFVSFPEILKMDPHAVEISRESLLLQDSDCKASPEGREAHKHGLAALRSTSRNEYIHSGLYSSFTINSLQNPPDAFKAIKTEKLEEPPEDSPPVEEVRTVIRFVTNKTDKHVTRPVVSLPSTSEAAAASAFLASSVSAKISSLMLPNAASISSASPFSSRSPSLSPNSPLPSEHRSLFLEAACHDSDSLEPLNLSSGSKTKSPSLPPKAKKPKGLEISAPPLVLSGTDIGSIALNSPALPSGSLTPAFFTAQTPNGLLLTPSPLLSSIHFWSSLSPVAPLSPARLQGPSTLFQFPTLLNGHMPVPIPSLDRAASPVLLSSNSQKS
# Method in brief: as §1
# SPIB, sequence (Q01892 whole entry): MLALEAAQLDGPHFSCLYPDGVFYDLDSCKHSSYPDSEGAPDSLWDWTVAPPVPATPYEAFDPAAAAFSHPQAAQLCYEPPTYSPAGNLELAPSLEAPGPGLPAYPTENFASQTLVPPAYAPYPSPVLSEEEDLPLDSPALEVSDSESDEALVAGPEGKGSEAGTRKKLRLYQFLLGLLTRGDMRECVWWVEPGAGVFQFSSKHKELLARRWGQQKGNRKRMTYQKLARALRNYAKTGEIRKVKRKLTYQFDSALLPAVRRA
# ELF1, sequence (P32519 whole entry): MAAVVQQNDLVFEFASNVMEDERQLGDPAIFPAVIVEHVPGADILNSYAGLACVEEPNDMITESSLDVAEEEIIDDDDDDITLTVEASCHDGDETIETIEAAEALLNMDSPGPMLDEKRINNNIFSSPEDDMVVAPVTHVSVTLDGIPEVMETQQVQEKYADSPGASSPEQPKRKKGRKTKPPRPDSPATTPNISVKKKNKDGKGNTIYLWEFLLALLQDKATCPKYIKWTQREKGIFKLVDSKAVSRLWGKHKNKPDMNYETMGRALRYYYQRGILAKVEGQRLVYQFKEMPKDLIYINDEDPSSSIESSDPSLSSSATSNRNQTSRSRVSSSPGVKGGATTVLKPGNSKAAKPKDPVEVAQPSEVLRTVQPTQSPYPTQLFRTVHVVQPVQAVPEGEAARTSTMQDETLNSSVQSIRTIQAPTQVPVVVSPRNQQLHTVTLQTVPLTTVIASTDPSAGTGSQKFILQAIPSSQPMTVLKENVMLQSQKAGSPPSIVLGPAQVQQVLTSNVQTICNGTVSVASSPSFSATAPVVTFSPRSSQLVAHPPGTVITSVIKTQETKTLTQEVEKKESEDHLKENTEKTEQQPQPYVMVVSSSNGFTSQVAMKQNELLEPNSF
sequence,measurement,setting,value
TCGCCC,binding signal,FLI1,"1.34 fold enrichment (6-mer frequency, TF over GST control)"
same,binding signal,ELK1,"1.4 fold enrichment (6-mer frequency, TF over GST control)"
same,binding signal,GABPA,"1.3 fold enrichment (6-mer frequency, TF over GST control)"
same,binding signal,ERG,"1.27 fold enrichment (6-mer frequency, TF over GST control)"
same,binding signal,ELF1,"1.31 fold enrichment (6-mer frequency, TF over GST control)"
same,binding signal,EHF,"1.27 fold enrichment (6-mer frequency, TF over GST control)"
same,binding signal,SPI1,"1.29 fold enrichment (6-mer frequency, TF over GST control)"
same,binding signal,SPIB,"1.25 fold enrichment (6-mer frequency, TF over GST control)"
same,binding signal,ELK3,"1.27 fold enrichment (6-mer frequency, TF over GST control)"
